# Measurements from PubChem BioAssay AID1020 (Sanford-Burnham Center for Chemical Genomics, 2008).
# Out of some 200,000 compounds screened, about 240 (0.12%) were called active. The entries come from a sample that favours actives as a whole. Unmarked numbers belong to inactive results. No stated cut-off is given here; in the data, active means inhibition above about 50%; inactive means the rest.
# Test system: glucose-6-phosphate dehydrogenase [Leuconostoc mesenteroides]
# Test: L. mesenteroides G6PDH inhibitors, counter-screen for G6PDH-coupled screening assays, biochemical, Leuconostoc mesenteroides enzyme (AID 1020)
# Conditions: Purified L. mesenteroides G6PDH, diaphorase/resazurin coupled fluorescence, 45 min; at 5 µM; stronger effect = higher value
row,SMILES,inhibition
1,Cc1nc2ccccc2nc(C)c1=NOCc1ccc(Cl)cc1Cl,-13.7%
2,O=C(/C=C/c1ccccc1[N+](=O)[O-])OC1CCCCC1=O (stereo unspecified),3%
3,C=CCn1c(CCNC(=O)c2ccccc2F)nnc1SCC(=O)Nc1ccc(OC)cc1,0.9%
4,O=C(COc1cc(Cl)c(Cl)cc1Cl)NCCc1ccccn1,12.4%
5,CSc1ncccc1C(=O)N1CCCC(CCC(=O)NCc2ccccc2F)C1 (stereo unspecified),8.1%
6,CCOC(=O)c1ccc[n+](CC(=O)Nc2ccccc2OC(F)F)c1,6.3%
7,O=C(N/N=C/c1ccccn1)C12CC3CC(CC(C3)C1)C2,1.5%
8,CCN1CCN(C(=O)c2ccc(CN(c3ccc(C)c(C)c3)S(C)(=O)=O)cc2)CC1,4.1%
9,CCC(C)(C)c1ccc(OCC(=O)N(C)C)c(C(C)(C)CC)c1,-0.6%
10,Cc1ccc(O)c(-c2cc(C(=O)Nc3c(C)n(C)n(-c4ccccc4)c3=O)[nH]n2)c1,4%
11,CCCN(CCC)CCCNC(=O)CNC(=O)c1nn(-c2ccc(OC)cc2)c(=O)c2ccccc12,6%
12,CCOC(=O)/C=C/C(=O)OCC(=O)NC(c1ccccc1)c1ccccc1,9.9%
13,CCc1n[nH]c(=S)n1/N=C/c1c[nH]c2ccc(Br)cc12,-2.8%
14,Cc1csc(Nc2ccc(Cl)cc2)[n+]1-c1ccc(Cl)cc1,-4%
15,CCOC(=O)C(C)Oc1cccc2c(=O)n(CC(=O)NCCc3ccc(OC)c(OC)c3)ccc12 (stereo unspecified),12.1%
16,Cc1ccc(NC(=O)OCCNC(=O)c2ccncc2)cc1,7.9%
17,Cc1ccc(S(=O)(=O)N(CC(=O)Nc2cccc([N+](=O)[O-])c2)Cc2ccc(Cl)cc2)cc1,-21.7%
18,CC(Cc1cccs1)NC(=O)c1cccc(Cl)c1 (stereo unspecified),7%
19,COc1ccc(Cn2c(-c3ccc(Cl)cc3)c[n+]3ccccc23)cc1,-9.3%
20,O=C(COC(=O)C1CC2C=CC1C2)Nc1ccccc1 (stereo unspecified),5.8%
21,O=C(NCCN1CCOCC1)c1c(F)c(F)c(F)c(F)c1F,-12.4%
22,Cc1onc(-c2ccccc2)c1C(=O)N1CCOCC1,17.6%
23,Cn1c(N)c(C(=O)COC(=O)c2ccccc2NCc2ccco2)c(=O)n(C)c1=O,0.8%

row,SMILES,inhibition
1,CC(C(=O)N=Nc1c(O)n(C)c2ccc(Br)cc12)n1cnc2ccccc2c1=O (stereo unspecified),-0.8%
2,CC1=C/C(=N\S(=O)(=O)c2ccccc2)C(C(C)C)=CC1=O,1.5%
3,O=C(NCCN1CCOCC1)c1cc(Sc2cccc(Cl)c2)nc2ccccc12,-13.7%
4,C/C(=N\NC(=O)CNC(=O)C(c1ccccc1)c1ccccc1)c1ccc(C)cc1,11.2%
5,Cc1ccc(C)c(-n2ccnc2SCC(N)=O)c1,13.8%
6,CCC1CCCCN1C(=S)Nc1ccc(SC(F)F)cc1 (stereo unspecified),-14.7%
7,S=c1[nH]ccn1-c1ccc(Cl)cc1,1.9%
8,O=C(NC(=S)NC1CCSC1=O)c1ccccc1F (stereo unspecified),13.8%
9,CCOc1ccccc1NC(=O)C1CCCN(C(=O)Nc2ccccc2)C1 (stereo unspecified),4.5%
10,Cc1ccc(C(=O)N2CC(=O)Nc3ccccc32)o1,2.3%
11,CC1(C)CC(=O)C2=C(C1)Nc1cc(C(=O)c3ccccc3)ccc1NC2c1ccccn1 (stereo unspecified),8.9%
12,O=C(N/N=C/c1sc(N2CCCCC2)nc1-c1cccs1)c1cccnc1,0.4%
13,Cc1nc2sc(C(c3ccco3)N3CCOCC3)c(O)n2n1 (stereo unspecified),-0.1%
14,CC(/C=C/c1ccccc1)=N\NC(=O)C1CC1(C)c1ccccc1 (stereo unspecified),5.3%
15,CCOC(=O)c1oc2c(CN3CCN(C)CC3)c(O)ccc2c(=O)c1-c1ccc(Br)cc1,-12.6%
16,CCOC(=O)/C(N=Nc1cc(C(=O)O)cc(C(=O)O)c1)=C(\O)CCl,-9.1%
17,CCOc1ccccc1N1CCN(C(=O)COc2ccc3c(C)cc(=O)oc3c2)CC1,1.2%
18,OCCC1CN(Cc2cccn2-c2nccs2)CCN1CCc1ccccc1 (stereo unspecified),12.9%
19,O=C(CSc1ccc(-c2ccco2)nn1)NCc1ccc2c(c1)OCO2,6.1%
20,CCOc1cc(NS(=O)(=O)c2ccc(OC)cc2)c(OCC)cc1NC(C)=O,6.7%
21,CCC(C)(C)NC(=O)C1c2ccccc2Oc2ccccc21,3.6%
22,CN(CC(=O)Nc1ccccc1[N+](=O)[O-])Cc1ccc(Br)cc1,-0.3%
23,O=C(Nn1cnnc1)c1ccc([N+](=O)[O-])cc1,6%

row,SMILES,inhibition
1,CC(C)CNC(=S)NC(=O)c1ccc(Cl)cc1,4.7%
2,O=C(CN1C(=O)c2cccc3cccc(c23)C1=O)N1CCCCC1,-0.3%
3,COCCCNC(=O)Cn1c(=O)n(Cc2ccccc2Cl)c(=O)c2cc(OC)c(OC)cc21,4.4%
4,Cc1ccc(Nc2nnc(SCC(=O)c3cc4ccccc4o3)s2)cc1C,-1.5%
5,COC(=O)c1ccc(NC(=O)CSc2nncc3ccc(OC)c(OC)c23)cc1,2.5%
6,O=c1c2c(ncn1Cc1ccccc1)nc1n2CCC1,10.7%
7,COc1ccc2c(c1)c(=O)c(C(=O)c1ccc(Cl)cc1)cn2CC(=O)Nc1ccc(F)cc1,-1.7%
8,CC(C)(C)N(CC#CCC(O)(c1ccccc1)C1CCCC1)CCO (stereo unspecified),13.4%
9,CSc1c(SCc2ccccc2)cnn(Cc2ccccc2)c1=O,5.1%
10,COc1ccc(C(C(=O)NC2CCCCC2)N(C(=O)Cc2c[nH]c3ccccc23)c2ccccc2)cc1OC (stereo unspecified),14.4%
11,CCOC(=O)c1c(C)[nH]c2c1-c1ccccc1C(=O)C2=O,55.3% (active)
12,CN(C(=O)CSc1nncc2ccccc12)C1CCCCC1,-2.2%
13,Cc1[nH]c2ccccc2c1-c1ccc(Cl)nn1,6.2%
14,O=C(COc1ccc(NC(=O)c2ccccc2[N+](=O)[O-])cc1)c1ccc(F)cc1,8.6%
15,Cc1c(Br)c([N+](=O)[O-])nn1CC(=O)Nc1sc2c(c1C(=O)OC(C)C)CCC(C)C2 (stereo unspecified),-7.9%
16,CC(=O)Oc1c(C(=O)c2nnc(C)o2)c(=O)n(Cc2ccccc2)c2ccccc12,2.5%
17,C=CCN(CC=C)S(=O)(=O)c1ccc(C(=O)Nc2nc3c(s2)CCc2ccccc2-3)cc1,8.4%
18,CCc1ccc(N2CC(O)=C(c3nc4ccccc4c(=O)[nH]3)C2=N)cc1,16.2%
19,Cc1ccc(C(=O)NC(=S)NCc2cccnc2)cc1,-1.6%
20,NS(=O)(=O)c1ccc(NC(=O)COC(=O)C2(c3ccc(F)cc3)CCCC2)cc1,16.5%
21,COc1cc(C(=O)NCc2ccc(-n3cccc3)cc2)cc(OC)c1OC,12.2%
22,COc1ccc([C@H]2[C@H](C(C)=O)N3N=Cc4ccccc4C3C23C(=O)OC(C)(C)OC3=O)cc1 (stereo partly specified),4%
23,CC(=O)Nc1ccc(S(=O)(=O)N(CCc2ccccc2)CC(=O)N/N=C/c2ccc(C(=O)O)cc2)cc1,6.2%

row,SMILES,inhibition
1,O=C(COc1ccc(S(=O)(=O)NCc2ccccc2)cc1)N1CCOCC1,4.2%
2,Cc1ccc(-c2nc(C)sc2CC(=O)OCC(=O)Nc2c(F)cccc2F)cc1,-6.1%
3,O=C(COC(=O)c1cnccn1)Nc1cccc2ccccc12,4.3%
4,O=[N+]([O-])c1cccc(-c2nnc3c4ccccc4c4ccccc4n23)c1,9.1%
5,CCN(CCCNC(=O)CSc1cc(=O)n(C)c2cc(Cl)ccc12)Cc1ccccc1,-6.2%
6,O=C1Nc2ccc([N+](=O)[O-])cc2C1=Nc1cccc(CO)c1,46.7%
7,COC1=CCC2([N+](=O)[O-])CN(CC(=O)O)CC1([N+](=O)[O-])C2 (stereo unspecified),-3.5%
8,Cc1ccc2cc(C)c(N3CCC(C)CC3)nc2c1,12.3%
9,CSc1ccc(CNCCN2CCOCC2)cc1,11%
10,COc1cc(NC(=O)c2cccnc2SC)cc(OC)c1,5.3%
11,Cc1cc(C)c(NC(=O)C[N+](C)(C)CC(O)COc2cccc3ccccc23)c(C)c1 (stereo unspecified),-0.6%
12,CCN(CC)C(=O)Cn1cc(S(=O)(=O)CC(=O)NCc2ccc3c(c2)OCO3)c2ccccc21,2.6%
13,COC(=O)c1nc(NC(=O)c2ccc(F)cc2)n[nH]1,-4.4%
14,COc1ccc(C(=O)C2CCCN(C(=O)c3cc4nc(C)cc(C)n4n3)C2)cc1F (stereo unspecified),0.8%
15,COc1cccc(NC(=O)c2ccc3c(SCC(=O)O)c4c(nc3c2)CCCC4)c1,6%
16,Cc1cc(NS(=O)(=O)c2ccc(NC(=S)NC(=O)c3ccc(F)cc3Cl)cc2)no1,7.4%
17,Cc1cccc(NC(=S)NCCN(C2CCCCC2)C2CCCC2)c1,3.8%
18,Cc1nn(-c2ccccc2)c(C)c1/C=N/NC(=O)CSc1nc2ccccc2c(=O)n1-c1ccccc1,-5.5%
19,Cc1cccc(-n2c(SCC(N)=O)nc3c(c2=O)C2(CCCCC2)Cc2ccccc2-3)c1,7.9%
20,COc1ccc(C)cc1NC(=O)C(OC(=O)c1cccc(S(=O)(=O)N(C)c2ccccc2)c1)c1ccccc1 (stereo unspecified),0.4%
21,COc1cc(C=O)c(Br)cc1OCC(=O)NCc1ccccc1,6.7%
22,O=C(Nc1ccc(-c2ccc3nncn3n2)cc1)C1CCCCC1,3.6%
23,Nc1ncnc(Nc2cccc(Cl)c2Cl)n1,15%

row,SMILES,inhibition
1,COc1cc(NC(=S)NNC(=O)CC(C)C)c(OC)cc1Cl,-0.9%
2,COc1ccc(-n2cc(CN(C)Cc3n[nH]c(=O)[nH]3)c(-c3cccc(F)c3)n2)cc1,19.5%
3,CCOC(=O)C1CN(S(=O)(=O)c2ccc(F)cc2)C1,4.5%
4,C/C(Cc1ccccc1)=N\NC(=O)CNC(=O)c1cccc(Br)c1,8.4%
5,O=c1[nH]c2ccccc2n2c(-c3ccccc3)nnc12,50% (active)
6,Cc1cc(C)cc(C(=O)N2CCN=C2SCc2ccc([N+](=O)[O-])cc2)c1,-0.2%
7,COC(=O)C1=NNC2(c3ccc(C)cc3)C(=O)N(c3cccc(C)c3C)C(=O)C12 (stereo unspecified),5.9%
8,COc1ccc(Cl)cc1NC(=O)CNc1ccccc1F,-1.9%
9,Cc1oc2c(c1C(=O)N1CCOCC1)C(=O)c1ccccc1C2=O,57.7% (active)
10,O=C(c1ccccc1-c1ccccc1)N1CCOCC1,1.2%
11,Clc1ccc2nc(CSc3ccccc3)cn2c1,5%
12,O=C(/C=C/c1ccc(Cl)cc1)Nc1ccc(Br)cn1,7.2%
13,CC[N+]1(CC)CC2=Cc3ccccc3CC2C1 (stereo unspecified),0.9%
14,CCC(C)NCCOCCOc1ccc(Br)cc1C (stereo unspecified),6.6%
15,COc1ccc(/C=C2/C(=O)OCc3cc(OC)c(OC)cc32)c(OC)c1,-2.8%
16,CCNC(=O)c1ccc(OCC(=O)Nc2ccc(F)cc2)c(OC)c1,0%
17,O=C(O)/C=C/c1cn(Cc2ccccc2)nc1-c1cccs1,2%
18,O=[N+]([O-])c1ccc(NCCCO)c(C(F)(F)F)c1,1.5%
19,CCOc1ccc(C(c2c(C)[nH][nH]c2=O)c2c(C)[nH][nH]c2=O)cc1OCC,12.1%
